Assay outcomes: PubChem, National Center for Advancing Translational Sciences (NCATS)
Shown are actives, neighbours in structure and some others; about 4.7% of the full set was active somewhere.
D1 antag = human D1 dopamine receptor antagonism; HEK293 TREx D1 cells, calcium flux, dopamine EC80; stronger effect = lower value; AID 504652; P21728; hit rate 3.2% among 360,000; activity change, negative = inhibition, % at 10 µM; in the data active means activity change below about -30%; further: on the % scale 0 is the no-effect control and ±100 the full control effect
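HEK293 T-REx cells expressing inducible, force-coupled D1 receptor; no-wash Ca dye, 30–90 min RT. Cmpd → 180 s read at 1 Hz → EC80 DA → 180 s read.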
TRHR ag = agonists of human TRH receptor; P34981; TRHR cells, calcium flux fluo-8, FDSS agonist mode; activation, % at 2 µM; hit rate 0.18% among 360,000; AID 493084; further: 0% is about no effect
Target sequence (P34981 whole entry, looked up): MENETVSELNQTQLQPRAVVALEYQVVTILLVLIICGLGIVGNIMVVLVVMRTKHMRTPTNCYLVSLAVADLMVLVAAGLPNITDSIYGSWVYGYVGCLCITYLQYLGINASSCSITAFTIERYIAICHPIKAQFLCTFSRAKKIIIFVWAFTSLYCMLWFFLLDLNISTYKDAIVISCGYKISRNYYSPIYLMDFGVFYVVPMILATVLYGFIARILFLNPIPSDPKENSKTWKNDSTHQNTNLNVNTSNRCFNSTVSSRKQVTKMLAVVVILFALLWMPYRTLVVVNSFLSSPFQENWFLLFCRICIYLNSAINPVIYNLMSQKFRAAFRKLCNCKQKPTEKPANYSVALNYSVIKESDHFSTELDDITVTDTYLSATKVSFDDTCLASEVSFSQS
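Steps: seed TRHR cells overnight; add fluo-8 no-wash Ca dye, RT 30 min–1.5 h; record 10 s baseline; pin-transfer compounds; monitor fluorescence 1 cycle/s for the agonist window. Calcium increases flag candidate agonists.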
D1 ag = human D1 receptor agonism; hit rate 1% among 360,000; HEK293 T-REx D1 cells, calcium flux, agonist mode; AID 504660; activation, % at 2 µM; P21728; further: 0% is about no effect
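Tetracycline-induced HEK293 TREx D1 cells, force-coupled to calcium signalling, were dye-loaded with a no-wash calcium kit. Compound was pin-added after a 10 s baseline. Fluorescence was read kinetically at 1 cycle/s for 180 s, with calcium rises flagged as agonism.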
D1 potentiator = potentiators of human D1 dopamine receptor. hit rate 0.036% among 360,000. HEK293 TREx D1 cells, calcium flux, dopamine EC20 potentiation. AID 504651. potentiation, % at 10 µM; in the data active means potentiation above about 30%; further: 0% is about no effect
TRHR enhancer = allosterically enhances the human TRH receptor. hit rate 0.66% among 360,000. TRHR cells, fluo-8 calcium fluorescence, EC20 TRH enhancement. enhancement, % at 2 µM. P34981; in the data active means enhancement above about 30%; further: 0% is about no effect
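TRHR-expressing cells loaded with fluo-8 calcium dye were read kinetically (ex 480/em 530) during compound addition, then stimulated with an EC20 of TRH (10 nM final). Enhancement of the Gq-mediated intracellular calcium response was scored.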
* hit, by the source's call; · = no result shown. Unless noted, no stated cut-off is given here; in the data, active means activation above about 30%; inactive means the rest.

SMILES	D1 antag	TRHR ag	D1 ag	D1 potentiator	TRHR enhancer
CCC1CCCCN1S(=O)(=O)c1ccc(C(=O)Nc2nnc(C3CC3)o2)cc1 (stereo not given)	-17	-1	1	0	-1
S=C(NCc1ccccc1)NCc1cccc(Cl)c1	-17	0	1	-3	-12
O=C(C1CCCN(S(=O)(=O)c2ccc(Br)cc2)C1)N1CCOCC1 (stereo not given)	-53*	0	6	6	3
CC(=O)Nc1cccc(C(=O)/C=C/c2ccc(/C=C/C(=O)c3cccc(NC(C)=O)c3)cc2)c1	-8	1	1	-7	-3
Cc1ccc(NC(=O)C(Cc2c[nH]c3ccccc23)NC(=O)OC(C)(C)C)c(C)c1 (stereo not given)	-35*	-1	2	-5	-7
